Results taken from PubChem BioAssay AID939 (National Center for Advancing Translational Sciences (NCATS), 2007).
Inconclusive results are not listed. Calls of active or inactive are those of the source. The call rests on the fitted dose curve; in most records, active means well fitted activation curve with a large enough effect in the main read-out, with a control signal flat; inconclusive means small, poorly fitted or top-dose-only effect, or effect the other way, or a change in a side signal; inactive means no such curve, though single readings can be large or run the other way.

What was measured:
[1] = Confirmation Concentration-Response Assay for Agonists of the Thyroid Stimulating Hormone Receptor; details: HEK293 TSHR-CNG cells, membrane potential dye, cAMP; measured here: parental HEK293 counter-screen max; on activation: % of control where 0% means no effect
How it was run: (§1)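 HEK 293 cells stably expressing TSHR and a cAMP-gated CNG channel; membrane potential dye with 100 uM RO 20-1724, compound added 30 min before fluorescence read (590 nm emission). Parental CNG-only HEK 293 cells served as counter-line.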

[2] = target: Thyrotropin receptor (Homo sapiens) (UniProt P16473); test: as above; details: HEK293 TSHR-CNG cells, membrane potential dye, cAMP; series mostly up to 25.6 µM
How it was run: as §1
Potency means the concentration at half of the fitted maximal effect.

Sequence of Thyrotropin receptor (Homo sapiens) (P16473 whole entry, looked up): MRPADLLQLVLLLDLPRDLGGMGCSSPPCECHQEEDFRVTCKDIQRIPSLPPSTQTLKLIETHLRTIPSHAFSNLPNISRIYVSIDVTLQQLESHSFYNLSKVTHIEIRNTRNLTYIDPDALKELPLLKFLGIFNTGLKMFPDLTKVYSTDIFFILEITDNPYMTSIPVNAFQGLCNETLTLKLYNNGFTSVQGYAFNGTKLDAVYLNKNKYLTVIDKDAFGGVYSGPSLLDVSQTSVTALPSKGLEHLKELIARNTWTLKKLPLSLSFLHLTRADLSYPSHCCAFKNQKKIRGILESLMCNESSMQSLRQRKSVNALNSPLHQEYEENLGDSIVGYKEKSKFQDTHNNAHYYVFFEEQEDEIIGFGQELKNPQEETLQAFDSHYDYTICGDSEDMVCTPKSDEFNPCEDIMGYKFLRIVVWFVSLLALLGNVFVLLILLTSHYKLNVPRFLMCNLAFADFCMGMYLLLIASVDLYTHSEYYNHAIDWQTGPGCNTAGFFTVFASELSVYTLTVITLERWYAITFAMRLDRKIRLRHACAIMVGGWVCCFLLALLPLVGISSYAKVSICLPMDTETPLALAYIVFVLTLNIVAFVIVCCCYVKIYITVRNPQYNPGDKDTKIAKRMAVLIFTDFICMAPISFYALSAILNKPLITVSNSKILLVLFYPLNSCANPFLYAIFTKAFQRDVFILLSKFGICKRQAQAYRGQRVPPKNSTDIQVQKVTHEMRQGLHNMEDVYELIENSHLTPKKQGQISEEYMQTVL

For `CN1C(=O)C2C=CC1C1C(=O)N(c3ccccc3)C(=O)C21` (stereo not given), the max response [1] was 2.29% and the Potency [2] was “inactive”.

In the case of `CN(Cc1ccco1)C(=O)Cn1c(=O)oc2cc(S(=O)(=O)NCc3ccccc3)ccc21`, the max response [1] is reported as -3.7% and the Potency [2] is reported as 12.6 µM (active).

Work on `O=C1N(c2ccccc2)C2CS(=O)(=O)CC2N1c1ccc(Cl)c(Cl)c1` (stereo not given) yielded a max response [1] of -23.3%.

With `COCCNC(=O)C(c1ccccc1)N(Cc1cccs1)C(=O)Cn1nnc2ccccc21` (stereo not given) the max response [1] was 6.98%.

In the case of `CCc1ccc(-c2nc(CN3CCC(C(=O)N4CCN(c5ccccc5)CC4)CC3)c(C)o2)cc1`, the max response [1] is reported as 12.8%.

With `Nc1ccc2c(c1)COc1ccccc1O2` the max response [1] was -5.76% and the Potency [2] was “inactive”.

For `CCOc1ccc(N(C(C)C(=O)Nc2ccc(OC)cc2)S(C)(=O)=O)cc1` (stereo not given), the max response [1] was -4.4% and the Potency [2] was “inactive”.

In the case of `Cc1cnc(NC(=O)c2ccc3c(c2)C(=O)N(Cc2ccco2)C3=O)s1`, the max response [1] is reported as -10.7% and the Potency [2] is reported as “inactive”.

In the case of `C=CCn1c(NCc2ccc3c(c2)OCO3)nc2ccccc21`, the max response [1] is reported as 13.4% and the Potency [2] is reported as “inactive”.

In the case of `CCOc1ccc(N(CC(=O)Nc2ccc(C)cc2)S(=O)(=O)c2c(C)noc2C)cc1`, the max response [1] is reported as 5.32% and the Potency [2] is reported as “inactive”.

For `Cc1cc(-n2c(C)cc(C(=O)CSc3nnnn3-c3ccc(Cl)cc3)c2C)no1`, the max response [1] was 13.5% and the Potency [2] was 3.98 µM (active).

With `O=C(CN(Cc1ccccc1Cl)C(=O)Cn1nnc(-c2cccs2)n1)NCC1CCCO1` (stereo not given) the max response [1] was 8.66% and the Potency [2] was “inactive”.

In the case of `CCN(c1ccccc1)S(=O)(=O)c1ccc(Oc2ccc(-n3ccnc3)cc2)nc1`, the max response [1] is reported as -1.61% and the Potency [2] is reported as “inactive”.

With `Cc1occc1-c1nnc(SCC(=O)NCc2ccc3c(c2)OCO3)n1CC(C)C` the max response [1] was 9.78% and the Potency [2] was 12.6 µM (active).

For `COc1ccc(CNc2nc(SC)n[nH]2)cc1OC`, the max response [1] was 3.91% and the Potency [2] was “inactive”.

Work on `CCOC(=O)C1C(=O)Nc2nc(C)nn2C1c1ccccc1` (stereo not given) yielded a max response [1] of -7.34%.

With `CCC(C)(C)n1nnnc1CN(Cc1ccco1)Cc1cc2cc3c(cc2[nH]c1=O)OCO3` the max response [1] was -12.1% and the Potency [2] was “inactive”.

With `Cc1cc(SCNC(=O)c2ccccc2)ncn1` the max response [1] was -2.72% and the Potency [2] was “inactive”.

In the case of `CC(C)CC(=O)Nc1cccc(-c2cn3ccsc3n2)c1`, the max response [1] is reported as -8.65% and the Potency [2] is reported as “inactive”.

Compound `O=C1CC(c2ccco2)CC2=C1C(c1ccccc1)n1nc(C(F)(F)F)nc1N2` (stereo not given) has a max response [1] of -7.22%.

For `O=C(COC(=O)C1c2ccccc2Oc2ccccc21)Nc1ccc2c(c1)OCO2`, the max response [1] was 8.54% and the Potency [2] was 12.6 µM (active).

`CCOC(=O)N1CCC(NC(=O)c2ccc(CNS(=O)(=O)c3ccc(F)cc3)cc2)CC1` showed a max response [1] of 8.37%.

With `NC(=O)c1nsc(C(=O)N(CC(=O)NCc2ccc3c(c2)OCO3)C2CCCCC2)c1N` the max response [1] was 8.82% and the Potency [2] was 1.26 µM (active).

Compound `O=S(=O)(c1ccccc1)N1CCN(C2CCN(Cc3ccccc3)CC2)CC1` has a max response [1] of 0.84%.

With `COc1cc(OC)cc(-c2nnc(SCC(=O)N(C(C)C)C(C)C)o2)c1` the max response [1] was 16.6% and the Potency [2] was 12.6 µM (active).

With `O=C1c2ccccc2C(=O)N1Cc1nc(-c2ccccc2)no1` the max response [1] was 21.1%.

With `CCOC(=O)c1ccc(NC(=O)c2ccc(CN3CCOCC3)cc2)cc1` the max response [1] was 11%.

With `O=C1C2C3CCCC3=C3CCCC3C2C(=O)N1c1ccc(Cl)cc1` (stereo not given) the max response [1] was -8.66%.

For `CCOC(=O)CSc1nnc(NC(=O)c2cccc(S(=O)(=O)N3CCCCC3)c2)s1`, the max response [1] was -6.14% and the Potency [2] was “inactive”.

For `Cc1ccccc1-c1nc(CN2CCC(C(=O)N3CCN(c4ccccn4)CC3)CC2)c(C)o1`, the max response [1] was 17.1% and the Potency [2] was “inactive”.
